Most compounds without a hit are left out; they make up all but 7.2% or so of the library.
PK Bst: Pyruvate Kinase. Potency, µM. 51,000 tested, 1.2% active. purified pyruvate kinase, luminescence ATP production; ribose 5-phosphate activator present at AC10. AID 361, 2006; in the data active = potency below about 11 µM; inconclusive = mostly about 12 µM to 25 µM;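 the screen sought inhibitors and activators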;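 note: scaled between full activation by ribose 5 phosphate and full inhibition by luteolin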
TSHR agonist: qHTS Assay for Agonists of the Thyroid Stimulating Hormone Receptor | 73,000 tested, 0.48% active | Potency, µM (series often up to 57.1 µM), for inactives: top-dose activation, usual class: activators | HEK293-CNG-TSHR cells (CNG channel as cAMP sensor), membrane potential dye, cAMP | AID 926, 2007; active = well fitted activation curve with a large enough effect in the main read-out, with a control signal flat, not every such curve was filed as active; inconclusive = small, poorly fitted or top-dose-only effect, or a change in a side signal; inactive = no such curve, though single readings can be large or run the other way; % of control where 0% means no effect;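 note: the control signal comes from parental cells without the receptor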
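cAMP rise detected as CNG-channel membrane depolarization by fluorescent dye (emission 590 nm), 30 min after compound, following 60 min dye loading containing 100 uM RO 20-1724 at room temperature. Cells: TSHR/CNG HEK 293, with parental CNG HEK 293 as control.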
FLuc inh: qHTS Assay for Inhibitors of Firefly Luciferase. Luciferin 4-monooxygenase (Photinus pyralis), P08659. purified firefly luciferase, luminescence, 8 min. Potency, µM (series often up to 57.1 µM), for the others: at the highest dose activity change, negative = inhibition, usual class: inhibitors. 72,000 tested, 2.2% active; note: % is set by controls: 0 for no effect and ±100 for the full control effect; nearly all actives have a fitted effect of over 40% in size
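Firefly luciferase (PKLight detection mix) with 10 uM ATP in pH 7.2 imidazole buffer (KCl, MgCl2, Tween 20, BSA). Compounds tested across a concentration series (qHTS). Luminescence read after 8 min at ambient temperature.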
HEK293 cAMP cs: qHTS Assay for Agonists of the Thyroid Stimulating Hormone Receptor: Activators of Intracellular cAMP Concentrations in Parental HEK 293; parental HEK293 CNG cAMP sensor, membrane potential fluorescence; Potency, µM (highest dose often 57.1 µM), for inactives: at the highest dose activation, hits mostly activators; 73,000 tested, 2.5% active; AID 938, 2007; note: % of control where 0% means no effect; nearly all actives have a fitted effect of over 55% in size
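Parental HEK 293 cells stably expressing a cAMP-gated CNG channel were loaded with membrane potential dye containing 100 uM RO 20-1724 for 60 min. Compound added for 30 min; depolarization read as fluorescence intensity at 590 nm.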
ERK AVP block: qHTS Assay for Inhibitors of the ERK Signaling Pathway using a Homogeneous Screening Assay; 72,000 tested, 0.99% active; Potency, µM (titrated, usually from 57.5 µM), for inactives: at the top dose activity, negative = inhibition, usual class: inhibitors; HEK293-V1b, vasopressin-stimulated pERK AlphaScreen; note: % is set by controls: 0 for no effect and ±100 for the full control effect; nearly all actives have a fitted effect of over 55% in size
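Overnight-seeded V1b-HEK293 cells in 1% FBS got compound, then vasopressin (25 nM final, 5 min, 37C), then lysis buffer. AlphaScreen detection of phospho-ERK; activity normalized to basal and full-stimulation controls.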
Tau filament bind: qHTS Assay for Tau Filament Binding | Microtubule-associated protein tau (Homo sapiens), P10636 | recombinant tau filaments, thioflavin S fluorescence, 15 h; filaments grown with octadecylsulfate alongside compound | Potency, µM (top dose mostly 57.1 µM), inactives show at the highest dose activity change, negative = inhibition | 71,000 tested, 2% active | AID 596, 2007;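 note: % is set by controls: 0 for no effect and ±100 for the full control effect; actives lower thioflavin S fluorescence by blocking filaments or displacing dye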
Target sequence (P10636 whole entry, looked up): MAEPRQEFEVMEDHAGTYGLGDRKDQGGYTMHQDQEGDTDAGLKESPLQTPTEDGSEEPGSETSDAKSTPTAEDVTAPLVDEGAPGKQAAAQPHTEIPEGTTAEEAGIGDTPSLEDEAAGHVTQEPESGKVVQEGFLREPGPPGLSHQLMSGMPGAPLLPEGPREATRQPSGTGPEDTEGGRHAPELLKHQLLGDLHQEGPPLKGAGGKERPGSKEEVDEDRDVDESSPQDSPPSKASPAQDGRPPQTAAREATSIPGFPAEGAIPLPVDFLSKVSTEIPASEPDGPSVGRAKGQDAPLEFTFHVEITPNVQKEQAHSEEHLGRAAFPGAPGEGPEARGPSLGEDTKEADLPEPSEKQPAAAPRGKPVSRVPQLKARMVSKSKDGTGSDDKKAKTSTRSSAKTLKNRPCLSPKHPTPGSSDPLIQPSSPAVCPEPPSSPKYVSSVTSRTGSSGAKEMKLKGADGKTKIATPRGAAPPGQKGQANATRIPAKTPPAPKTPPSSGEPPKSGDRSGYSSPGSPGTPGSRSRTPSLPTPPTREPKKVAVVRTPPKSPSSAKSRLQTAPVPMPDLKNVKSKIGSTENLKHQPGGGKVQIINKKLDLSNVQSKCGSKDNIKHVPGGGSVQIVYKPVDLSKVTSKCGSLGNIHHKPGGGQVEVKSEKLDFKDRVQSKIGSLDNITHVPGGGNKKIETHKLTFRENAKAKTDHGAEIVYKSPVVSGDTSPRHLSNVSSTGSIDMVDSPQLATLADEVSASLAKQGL
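Assay mix: 1 uM His-tagged tau, 30 uM sodium octadecylsulfate, thioflavine S dye in HEPES/NaCl/DTT buffer. Compound is added prior to the inducer. Fluorescence after 15 h at 37 C.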
The depositor's hits bear a star; ! = repeats disagree; [ ] = dose if it differs, or a comment. Unless noted, calls come from the whole dose curve; as a rule, active = well fitted curve in the direction sought with a large enough effect; inconclusive = small, poorly fitted or top-dose-only effect, or another doubt; inactive = no such curve, though single readings can be large; an effect the other way counts as inactive or inconclusive. Potency is the fitted concentration of half-maximal effect.

For COc1ccc(N2CCN(C(=O)c3ccc(NS(=O)(=O)c4ccc(F)cc4)cc3)CC2)cc1 the results were PK Bst >57, TSHR agonist -9%, FLuc inh -4%, HEK293 cAMP cs -27%, ERK AVP block inconclusive and Tau filament bind 16µM*.
`O=C1C2C3CCCC3=C3CCCC3C2C(=O)N1c1cccc(Cl)c1` (stereo not given) gave TSHR agonist inconclusive, FLuc inh 1%, HEK293 cAMP cs inconclusive, ERK AVP block 3% and Tau filament bind -2%.
`Cc1cc(C(=O)OCC(=O)N2CC(C)CC(C)C2)c(C)o1` (stereo not given) gave PK Bst >57, TSHR agonist 4%, FLuc inh 0%, HEK293 cAMP cs 9%, ERK AVP block 17% and Tau filament bind 7%.
Screening CCOc1ccc(Nc2nc(NCCN3CCOCC3)nc(OC)n2)cc1 returned PK Bst 6.3*, TSHR agonist -2%, FLuc inh -3%, HEK293 cAMP cs -5%, ERK AVP block 9% and Tau filament bind 4%.
Screening N#CCCn1c(=O)c(-c2ccccc2)nc2cnc(OCc3ccccc3)nc21 returned TSHR agonist 1%, FLuc inh 1%[11.4 µM], HEK293 cAMP cs 17%, ERK AVP block -9% and Tau filament bind -15%.
`CC#N` gave TSHR agonist 2%, HEK293 cAMP cs -9%, ERK AVP block -4% and Tau filament bind 3%.
Screening CCn1nnc(NC(=O)c2ccc(-c3ccc(Cl)cc3)o2)n1 returned PK Bst 6.5*, TSHR agonist -2%[11.4 µM], FLuc inh -18%, HEK293 cAMP cs 18%, ERK AVP block 15% and Tau filament bind 3%.
`COc1cccc(-c2ccc3ncnc(NCc4cccs4)c3c2)c1` gave TSHR agonist inconclusive, FLuc inh 0%[2.29 µM], HEK293 cAMP cs inconclusive, ERK AVP block 16µM* and Tau filament bind 197%.
Screening C=CS(=O)(=O)c1ccc(Oc2ccc(S(=O)(=O)C=C)cc2)cc1 returned PK Bst >57, TSHR agonist inconclusive, FLuc inh -3%, HEK293 cAMP cs inconclusive, ERK AVP block 2.5µM* and Tau filament bind -12%.
For CN(Cc1ccco1)c1ncnc2ccc(-c3ccccc3C(F)(F)F)cc12 the results were TSHR agonist inconclusive, FLuc inh -3%[2.29 µM], HEK293 cAMP cs inconclusive, ERK AVP block inconclusive and Tau filament bind -5%.
For CC(C)Sc1nc2c(c(=O)n(C)c(=O)n2C)n1Cc1ccc(Cl)cc1 the results were PK Bst >57, TSHR agonist inconclusive, FLuc inh 4%, HEK293 cAMP cs 7.9µM*, ERK AVP block inconclusive and Tau filament bind 16%.
`CCOc1ccc(-c2nnc(N)s2)cc1` gave TSHR agonist -5%, FLuc inh 16µM*, HEK293 cAMP cs 10%, ERK AVP block -7% and Tau filament bind -1%.
Screening Clc1ccccc1C(Nc1ncccn1)Nc1ncccn1 returned TSHR agonist -1%[11.4 µM], FLuc inh 2%[11.4 µM], HEK293 cAMP cs -1%[11.4 µM], ERK AVP block 14%[11.5 µM] and Tau filament bind -1%[11.4 µM].
`C(=C/c1ccccc1)/CN1CCN(C(c2ccccc2)c2ccccc2)CC1` gave TSHR agonist -8%[25.6 µM], FLuc inh 0%[25.5 µM], HEK293 cAMP cs -6%[25.6 µM] and Tau filament bind 6%[25.6 µM].
Screening CCC(=O)Nc1nonc1-c1nc2ccccc2n1CC(C)C returned PK Bst >57, TSHR agonist inconclusive, FLuc inh 2%, HEK293 cAMP cs 25µM*, ERK AVP block 5% and Tau filament bind 40%.
`N#CC1=C(N)Oc2n[nH]c(-c3ccc(F)cc3)c2C1c1cccnc1` (stereo not given) gave PK Bst >57, TSHR agonist -4%[11.4 µM], FLuc inh 2%, HEK293 cAMP cs 10%, ERK AVP block 16µM* and Tau filament bind 0%.
For O=C(CN1CCN(c2ccccn2)CC1)Nc1ccc(Cl)c(C(F)(F)F)c1 the results were PK Bst >57, TSHR agonist 12%, FLuc inh 4%, HEK293 cAMP cs 23%, ERK AVP block -3% and Tau filament bind 57%.
`COc1ccccc1-c1cc(=O)c2cc(O)ccc2o1` gave TSHR agonist inconclusive, FLuc inh -7%[11.4 µM], HEK293 cAMP cs 40µM*, ERK AVP block -16% and Tau filament bind inconclusive.
`C/C(=C\COc1cc(=O)[nH]c2ccccc12)CC[C@@H](O)C(C)(C)O` gave TSHR agonist 1%, FLuc inh -2%[11.4 µM], HEK293 cAMP cs -4% and Tau filament bind 40µM*.
Cc1cc(C)nc(SCNC(=O)c2ccc(F)cc2)n1 was read as PK Bst >57, TSHR agonist -6%, FLuc inh -2%, HEK293 cAMP cs -3%, ERK AVP block -3% and Tau filament bind -12%.
C1CCOC1 was read as TSHR agonist inconclusive, HEK293 cAMP cs inconclusive, ERK AVP block 9% and Tau filament bind 0%.
CCOC(=O)N/N=C1/C[C@@H](O)[C@@H](O)[C@@H]2[C@@H]3C(=O)N(C(C)(C)C)C(=O)[C@H]3CC[C@H]12 was read as TSHR agonist inconclusive, FLuc inh 0%[11.4 µM], HEK293 cAMP cs inconclusive and ERK AVP block 12%[11.5 µM].
O=C(CSCc1nc2ccccc2[nH]1)N1CCN(c2ccc(F)cc2)CC1 was read as PK Bst >57, TSHR agonist 26%, FLuc inh -1%, HEK293 cAMP cs 16%, ERK AVP block -30% and Tau filament bind 20µM*.
COc1ccc2c3c(cccc13)NN=C2C was read as TSHR agonist -17%, FLuc inh -21%, HEK293 cAMP cs -21%, ERK AVP block 5% and Tau filament bind 16µM*.
Screening O=C(Nc1ccc2c(c1)OCO2)C1Cc2ccccc2CN1S(=O)(=O)c1cccs1 (stereo not given) returned PK Bst >57, TSHR agonist 16%, FLuc inh -4%, HEK293 cAMP cs 14%, ERK AVP block -47% and Tau filament bind 25µM*.
Cc1ccc2nc(-c3cccc(NC(=O)c4ccc5c(c4)OCCO5)c3)oc2c1 was read as TSHR agonist 7%, FLuc inh inconclusive, HEK293 cAMP cs 17%, ERK AVP block -5% and Tau filament bind inactive.
Screening NC(=O)CSc1nc(N)c2c3c(sc2n1)CCCCC3 returned PK Bst 11* and FLuc inh 13µM*.
Screening COc1cc([C@H](O)CO)ccc1O returned FLuc inh -1%, HEK293 cAMP cs 0%, ERK AVP block 23% and Tau filament bind -7%.
Screening Cc1ccc2cc(CN(Cc3ccco3)C(=O)NCc3ccccc3)c(=O)[nH]c2c1C returned PK Bst >57, TSHR agonist inconclusive, FLuc inh -1%, HEK293 cAMP cs inconclusive, ERK AVP block -4% and Tau filament bind 25%.

Screening data (PubChem)
